# Shown are actives, neighbours in structure and some others; about 8.3% of the full set was active somewhere.
# LASV entry inh: blocks Lassa virus binding to or entry into cells; actives 1.2% (n = 300,000); Lassa virus pseudotype entry inhibition, cell reporter; Potency, µM (titrated, usually from 37.9 µM), without a hit: at the highest dose activity change, negative = inhibition, most hits filed as inhibitors; calls by dose curve; tested in HEK293 cells; note: potency is the fitted concentration of half-maximal effect; nearly all actives have a fitted effect of over 50% in size
# FBPA Giardia inh: Giardia lamblia aldolase inhibition. A8B2U2. purified Giardia FBPA. Potency, µM (titrated, usually from 59.6 µM), for the others: top-dose activity, negative = inhibition, hits mostly inhibitors. actives 0.71% (n = 290,000). AID 2451; note: potency is the fitted concentration of half-maximal effect; nearly all actives have a fitted effect of over 55% in size
# Target sequence (A8B2U2 whole entry, looked up): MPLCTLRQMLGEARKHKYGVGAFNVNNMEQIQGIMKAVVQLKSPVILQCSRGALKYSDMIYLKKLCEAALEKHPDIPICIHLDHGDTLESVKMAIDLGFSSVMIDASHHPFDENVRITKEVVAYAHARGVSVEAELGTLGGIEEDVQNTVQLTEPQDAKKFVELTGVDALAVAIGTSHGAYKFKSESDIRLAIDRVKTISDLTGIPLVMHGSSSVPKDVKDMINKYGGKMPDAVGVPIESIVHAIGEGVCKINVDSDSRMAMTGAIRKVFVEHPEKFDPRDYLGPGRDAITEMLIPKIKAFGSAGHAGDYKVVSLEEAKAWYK
#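 Giardia FBPA (40 nM reagent) was preincubated 10 min at RT with compound (up to 57.5 uM final), then substrate plus GAPDH/TPI/NAD/arsenate coupling system with diaphorase/resazurin was added; resorufin fluorescence (525/598 nm) was read after 20 min.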
# HCMV antiviral: inhibitors of human cytomegalovirus; actives 4.5% (n = 410,000); activity change, negative = inhibition, % at 57.5 µM; HFF cells, HCMV-luciferase reporter, 72 h; active compounds read low; AID 1259415; in the data active = activity change below about -60%; inconclusive = no clear call, values can overlap the other calls; inactive = above about -39%
#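 After 16 h attachment at 37C, HFF cells received test compound and HCMV-luciferase (1 PFU/cell); reporter luminescence read 72 h later, data normalized against buffer-only and known inhibitor Salinomycin.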
# MARV entry inh: inhibitors of Marburg virus binding or cell entry | Marburg virus pseudotyped entry inhibition, cell reporter | Potency, µM (top dose mostly 37.8 µM), for the others: top-dose activity change, negative = inhibition, actives largely listed as inhibitors | actives 1.8% (n = 300,000) | AID 540276; calls by dose curve; tested in HEK293 cells; note: potency is the fitted concentration of half-maximal effect
# HCV inhibitor: inhibitors of hepatitis C virus infection; Huh7.5.1 HCVcc-Cre infection, luciferase reporter, 44 h; Potency, µM (titrated, usually from 41.8 µM), for the others: at the highest dose activity change, negative = inhibition, actives largely listed as inhibitors; actives 3.4% (n = 340,000); AID 651820; note: potency is the fitted concentration of half-maximal effect
#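 Antiviral activity was scored by luciferase reporter output from cells infected with HCVcc-Cre (~0.5 moi) in presence of compound, 44 h infection period, cells seeded 1,000/well 4 h prior.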
# FMDV antiviral: antivirals against foot and mouth disease virus; Potency, µM (doses to about 57.9 µM), for the others: top-dose activity change, negative = inhibition, most hits filed as inhibitors; FMDV antiviral cell-based qHTS; actives 1.2% (n = 410,000); calls by dose curve; tested in HEK293T cells; note: read-out not given here; potency is the fitted concentration of half-maximal effect; nearly all actives have a fitted effect of over 45% in size
# Starred values were filed as active, the others as inactive; ? = inconclusive; . = no result given; + = active, no number; ! = a repeat was not active; [ ] = another dose, or the depositor's remark. Unless noted, calls come from the whole dose curve; as a rule, active = well fitted curve in the direction sought with a large enough effect; inconclusive = small, poorly fitted or top-dose-only effect, or another doubt; inactive = no such curve, though single readings can be large; an effect the other way counts as inactive or inconclusive. % is set by controls: 0 for no effect and ±100 for the full control effect.
SMILES,LASV entry inh,FBPA Giardia inh,HCMV antiviral,MARV entry inh,HCV inhibitor,FMDV antiviral
CC(C)CCNC(=O)c1cc2cc(S(=O)(=O)N3CCCCC3)ccc2n1C,?,.,-2,.,.,-15%
CC(C)CNC(=O)c1cccc(NC(=O)c2ccc(Cl)c([N+](=O)[O-])c2)c1,?,0%,-15,?,?,28µM*
O=c1cc(-c2cc(O)c(O)c([C@@H]3O[C@H](CO)[C@@H](O)[C@H](O)[C@H]3O)c2)oc2cc(O[C@@H]3O[C@H](CO)[C@@H](O)[C@H](O)[C@H]3O)cc(O)c12,.,-14%,.,.,.,.
CC1(C)CC2(C)OC(=N)C1(C#N)C2(C#N)C#N (centres undefined),?,-5%,26,?,-6%,22µM*
COCOc1ccc(Br)cc1C(=O)C=Cc1ccc2c(c1)OCO2,.,.,.,6%[14.2 µM],.,.
CCCCCNC(=O)c1c[nH]c2ccc(S(=O)(=O)N3CCC(C)CC3)cc2c1=O,-7%[46.1 µM],.,9,.,.,0%
Cc1nn(Cc2ccc(Cl)cc2)c(C)c1NC(=O)c1noc2c1CCc1ccccc1-2,-15%[46.1 µM],-5%,36,17%[46.1 µM],2%,40µM*
C=C(Br)CO[C@@H]1C=C[C@@H](c2ccccc2)O[C@@H]1COC,.,.,.,9%[14.2 µM],.,.
O=C(CCN1CC2CCC(CC2)C1)c1cccs1,-13%,.,20,-4%,?,25µM*
Cc1ccc2nc(SCC(=O)N3CCOCC3)[nH]c2c1,-2%,-3%,60,?,-7%,4%
COc1ccc(C(=O)OCc2ccccc2F)cc1S(=O)(=O)N1CCCC1,-11%,.,-97*,?,?,-2%
COCC(=O)N1CCC2(CCCN(C(=O)Nc3ccc(OC)cc3)C2)CC1,.,3%,.,.,.,1%
COc1cc(N2CCN(C(C)C)CC2)ccc1Nc1nc(Nc2ccc(F)cc2C(N)=O)c2cc[nH]c2n1,25µM*,.,.,.,.,.
N#CC(=C1C=CC(=NO)C(Cl)=C1)c1ccccc1,.,.,-98*,.,.,-5%
O=C(N/N=C/c1ccccn1)c1ccc(Cl)cc1,?,15%,-97*,?,7%,?
Cc1cc(=O)c2ccc(Cl)cc2[nH]1,-13%,-9%[136 µM],-12,2%,2%[8.37 µM],-14%
CCCc1c(-c2ccccc2)ncn1Cc1ccccc1OC,.,.,-17,.,.,?
CSc1nc(N)nc(SCC(=O)OC(C)C)c1C#N,-3%,-1%,-108*,13%,-4%,-19%
COc1ccc(OCC(=O)NCC2(N3CCN(C)CC3)CCCCC2)cc1,0%[46.1 µM],.,24,-12%[46.1 µM],.,7%
COc1ccc(N/C=C/C(=O)c2ccccc2)cc1,.,4%,57,.,-7%,-80%
CCCN1CCN(C(=O)c2cnn(-c3ncc4c(n3)-c3ccccc3CCC4)c2COC)CC1,.,.,.,.,.,-12%
Oc1c(C(c2ccc(F)cc2)N2CCCC2)sc2nc(-c3ccco3)nn12 (centres undefined),?,.,8,.,.,28%
O=C(N/N=C/c1cc(Cl)ccc1O)c1cccnc1,?,?,?,?,5µM*,8%
Cc1cc(=O)n2c3ccccc3n(CC(O)CN3CCCCC3)c2c1C#N (centres undefined),8%,2%,-87*,?,?,.
N#CC1C=Cc2c(ccc3ccccc23)N1C(=O)c1ccccc1 (centres undefined),?,.,-83*,?,-50%,?
SMILES,LASV entry inh,FBPA Giardia inh,HCMV antiviral,MARV entry inh,HCV inhibitor,FMDV antiviral
Cc1ccc(NC(=O)CN2C(=O)CC(c3ccc(F)cc3)=Nc3ccccc32)cc1F,6%[46.1 µM],.,-81*,.,.,10%
COc1ccc(C=NNC(=S)NN=Cc2ccc(OC)c(OC)c2)cc1OC,?,.,-102*,?,-21%,18%
CCOC(=O)C1(CCOC)CCN(C(=O)Cc2ccc3ccccc3c2)CC1,?,12%,-24,10µM*,-6%,-4%
O=C(c1ccc(Br)o1)N1CCN(c2ccccc2F)CC1,-18%,3%,?,-4%,?,15%
Clc1ccc(-c2cc3ncc4c(n3n2)-c2ccccc2OC4)cc1,?,.,25,1%[46.1 µM],.,73%
Cc1nc2ccccc2n1CC(=O)NC1CCCCCC1,.,0%,-62*,.,?,?
COc1ccc(-c2csc3ncnc(N4CCN(Cc5ccccc5)CC4)c23)cc1,11%,8%,-89*,1%,3%,22µM*
Cc1cccc(N/C=C/c2onc(C)c2[N+](=O)[O-])c1,?,0%,119,?,-2%,69%
COc1cc(/C=N/Nc2ccccn2)ccc1OCC(C)C,-5%,1%,-23,?,8.9µM*,33%
COc1ccccc1-c1cc(C(F)(F)F)nc(S(=O)(=O)CCCC(=O)N2CCOCC2)n1,13µM*,7%,-104*,11µM*!,?,22µM*
CN1CCC(N(C)C(=O)/C=C/c2cn(-c3ccccc3)nc2-c2cccs2)CC1,?,1%,-111*,?,7.9µM*,-27%
COc1ccc(-c2nc3c4ccccc4ccn3c2CN2CCCCC2)cc1,.,-8%,-7,.,?,-14%
CCOC(=O)n1c(=O)oc2ccccc21,-14%,9%,-96*,9%,3%,-15%
COC(=O)c1ccccc1NC(=O)NCCc1c(C)nn(C)c1C,-4%[46.1 µM],.,-9,.,.,7%
O=C(CCl)Nc1cccc(S(=O)(=O)N2CCCCCC2)c1,7.9µM*,3%,-97*,?,?,25µM*
CCCC(=O)N1CCN(c2nc3ccc(CC)cc3s2)CC1,.,.,-11,.,12%,11%
COCC(C)n1c(C)cc(C(=O)COC(=O)c2c(C)nn(-c3ccccc3)c2C)c1C (centres undefined),?,2%,6,?,?,-9%
CC(Cc1cccs1)NC(=S)Nc1ccc(Cl)c(Cl)c1 (centres undefined),-10%,-7%,?,-6%,10%,38%
O=C(Nc1ccc(Cl)c(Cl)c1)Nc1nnc(-c2ccncc2)s1,3%,-27%,-23,-1%,8.9µM*,-1%
CC(C)c1ccc(Nc2cc3c(cn2)ncn3CC2CC2)cc1,.,.,5,.,.,.
CCOC(=O)c1c(C)oc2ccc(O)c(CN(C)C)c12,-17%,-9%,20,-4%[46.1 µM],14%,-6%
O=C1NC(=S)NC(=O)C1=Cc1ccc(Br)s1,.,-7%,-100*,.,?,?
COc1ccc(-c2c(C#Cc3ccsc3)c3cc(-c4cccc5[nH]ccc45)ccc3n2C)cc1,.,.,0,.,?,-5%

# Assay outcomes (PubChem BioAssay)
